Inconclusive results are not listed. Active and inactive are the calls of the source.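 Rule for the calls, unless noted: active = normalized viability below 100% at a tested concentration; inactive = the rest.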
Tests used:
[1] = target: ATP-dependent translocase ABCB1 (Homo sapiens) (UniProt P08183); experiment: MDR1 (ABCB1) efflux transporter inhibition, cell-based (AID 377; in the data active = fluorescence slope change above about 50%); conditions: MDR1-expressing cells, fluorescent substrate accumulation slope; stronger effect = higher value; concentration not given here
Sequence of ATP-dependent translocase ABCB1 (Homo sapiens) (P08183 whole entry, looked up): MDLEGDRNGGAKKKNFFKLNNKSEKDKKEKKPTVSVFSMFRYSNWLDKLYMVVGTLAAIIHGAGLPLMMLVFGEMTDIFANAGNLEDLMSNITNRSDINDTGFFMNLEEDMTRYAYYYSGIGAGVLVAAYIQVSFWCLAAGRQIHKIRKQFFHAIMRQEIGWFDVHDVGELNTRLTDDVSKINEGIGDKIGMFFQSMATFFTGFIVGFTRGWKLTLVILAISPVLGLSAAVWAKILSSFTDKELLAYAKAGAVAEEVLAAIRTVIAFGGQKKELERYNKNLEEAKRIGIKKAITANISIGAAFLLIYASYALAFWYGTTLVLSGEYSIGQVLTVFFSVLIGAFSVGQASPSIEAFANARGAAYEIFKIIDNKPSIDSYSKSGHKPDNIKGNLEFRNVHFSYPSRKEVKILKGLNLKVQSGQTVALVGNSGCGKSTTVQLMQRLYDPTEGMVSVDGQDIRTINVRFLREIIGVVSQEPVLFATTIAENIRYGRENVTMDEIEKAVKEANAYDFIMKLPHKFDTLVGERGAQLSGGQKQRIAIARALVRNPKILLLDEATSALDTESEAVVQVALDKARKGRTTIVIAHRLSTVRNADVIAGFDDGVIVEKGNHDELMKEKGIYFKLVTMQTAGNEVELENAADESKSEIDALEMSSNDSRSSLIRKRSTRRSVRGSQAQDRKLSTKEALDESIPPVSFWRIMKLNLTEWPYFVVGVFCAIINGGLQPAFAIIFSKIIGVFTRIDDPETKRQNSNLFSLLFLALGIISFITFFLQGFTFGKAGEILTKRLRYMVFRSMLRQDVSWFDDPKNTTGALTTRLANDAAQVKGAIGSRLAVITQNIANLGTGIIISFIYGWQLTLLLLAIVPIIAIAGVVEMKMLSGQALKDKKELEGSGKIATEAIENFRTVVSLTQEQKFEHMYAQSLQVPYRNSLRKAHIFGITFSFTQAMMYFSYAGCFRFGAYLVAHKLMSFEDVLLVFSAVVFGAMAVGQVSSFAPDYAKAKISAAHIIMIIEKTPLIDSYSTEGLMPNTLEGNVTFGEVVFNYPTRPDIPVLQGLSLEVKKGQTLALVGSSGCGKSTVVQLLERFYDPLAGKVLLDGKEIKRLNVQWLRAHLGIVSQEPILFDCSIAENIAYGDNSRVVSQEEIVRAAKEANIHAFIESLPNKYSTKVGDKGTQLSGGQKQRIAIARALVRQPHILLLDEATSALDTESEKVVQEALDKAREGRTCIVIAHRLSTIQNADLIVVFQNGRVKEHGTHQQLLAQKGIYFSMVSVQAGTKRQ

[2] = circadian clock period modulators, cell-based, LOPAC library, luminescence reporter (AID 2774; call rule not given here;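 note: values are relative to mean of DMSO wells on each plate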); conditions: circadian reporter cells, at 7 µM, actives lie on both sides
[3] = Cy5 fluorescence quenching or enhancement artefacts, artefact control for HCV NS3 helicase inhibitor project, biochemical, LOPAC1280 (AID 687037; call rule not given here); conditions: Cy5-DNA-NS3h complex fluorescence interference counterscreen
[4] = test system: Neuropilin-2 / VEGF-C interaction (human); experiment: inhibitors of NRP2–VEGF-C binding, biochemical, microplate binding format, z-score (AID 743281; call rule not given here); conditions: microplate NRP2/VEGF-C binding assay; stronger effect = lower value
[5] = growth inhibition of DIPG glioma cells, dose response, cell-based, SU-DIPG-XVII, MIPE5.0, CellTiter-Glo, qHTS (AID 1347060; cut-off not given, nearly all actives have AC50 up to about 26 µM;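 for AC50: cells exposed to compound for 48 hours before viability readout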); conditions: SU-DIPG-XVII viability, CellTiter-Glo ATP luminescence
[6] = growth inhibition of DIPG glioma cells, dose response, cell-based, SU-DIPG-XIII, MIPE4.0, CellTiter-Glo, qHTS (AID 1347061; cut-off not given, nearly all actives have AC50 up to about 37 µM;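 note: cells exposed to compound for 48 hours before readout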); conditions: SU-DIPG-XIII viability, CellTiter-Glo ATP luminescence
[7] = growth inhibition of DIPG glioma cells, dose response, cell-based, JHH-DIPG-1, MIPE4.0, CellTiter-Glo, qHTS (AID 1347062; cut-off not given, nearly all actives have AC50 up to about 27 µM;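 for AC50: cells exposed to compound for two days before readout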); conditions: JHH-DIPG-1 viability, CellTiter-Glo ATP luminescence
[8] = growth inhibition of DIPG glioma cells, dose response, cell-based, SU-DIPG-IV, MIPE4.0, CellTiter-Glo, qHTS (AID 1347063; cut-off not given, nearly all actives have AC50 up to about 30 µM;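 note: compound exposure lasted 48 hours before the viability readout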); conditions: SU-DIPG-IV viability, CellTiter-Glo ATP luminescence
[9] = growth inhibition of DIPG glioma cells, dose response, cell-based, SU-DIPG-XIII, MIPE5.0, CellTiter-Glo, qHTS (AID 1347064; cut-off not given, nearly all actives have AC50 up to about 23 µM;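 for AC50: cells exposed to compound for 48 hours before the viability read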); conditions: SU-DIPG-XIII viability, CellTiter-Glo ATP luminescence
[10] = viability loss in pontine glioma line – cell-based, SU-DIPG-XXV, MIPE5.0, CellTiter-Glo, qHTS, dose response (AID 1347065; cut-off not given, nearly all actives have AC50 up to about 26 µM;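 note: cells exposed to compound for 48 hours before ATP readout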); conditions: CellTiter-Glo ATP luminescence
[11] = SU-DIPG-VI glioma cell viability, MIPE4.0 library, CellTiter-Glo luminescence, qHTS (AID 1347066; cut-off not given, nearly all actives have AC50 up to about 30 µM;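 note: cells exposed to compound for 48 hours before readout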); conditions: CellTiter-Glo ATP luminescence
[12] = JHH-DIPG-1 glioma cell viability, MIPE5.0 library, CellTiter-Glo luminescence, qHTS (AID 1347067; cut-off not given, nearly all actives have AC50 up to about 26 µM;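 note: cells exposed to compound for 48 hours before readout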); conditions: JHH-DIPG-1 glioma viability, CellTiter-Glo ATP luminescence
[13] = SU-DIPG-XXV glioma cell viability, MIPE5.0 library, qHTS (AID 1347068; cut-off not given, nearly all actives have IC50 up to about 30 µM;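 for IC50: cells exposed to compound for 48 hours before viability readout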)
[14] = phospholipid biosynthesis inhibitors in animal cells, primary screen, cell-based, LOPAC library, screen 4 (AID 1347384; call rule not given here); conditions: phospholipid biosynthesis inhibition screen, at 10 µM
[15] = ovarian cancer cell viability with rucaparib, profiling panel, oncology-focused library, rucaparib conditional (AID 1508598); conditions: patient-derived ovarian cancer cells, CellTiter-Glo viability, 144 h, stronger effect = lower value
[16] = reducers of polyQ inclusions in PC12 cells, cell-based, NGF-treated PC12, GFPQ80 (AID 1614); conditions: PC12 NGF-treated GFP-polyQ80 inclusion reduction;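 note: lower means fewer inclusions and 0 means no inclusions at all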
[17] = test system: Aerobactin synthetase IucA (Klebsiella pneumoniae); experiment: IucA aerobactin synthetase inhibitors, biochemical, Tocris library, absorbance (AID 1345561; call rule not given here;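 note: 100% = enzyme without compound and 0% = no enzyme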); conditions: purified IucA enzyme assay, absorbance (OD) read-out; stronger effect = lower value;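 tested at 8 µM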
[18] = modifiers of HSF1 nuclear foci, imaging, Selleck Cancer Library (AID 1347162; in the data active = plate-normalised HSF1 focus index below about 0.46); conditions: human cells, at 10 µM; SSMD: measured here: HSF1 foci SSMD mean; cell count: measured here: cell number; plate-normalised HSF1 focus index: stronger effect = lower value
[19] = LFS_MB_P medulloblastoma growth inhibition, cell-based, chromothripsis tumors, cisplatin or BGB combos (AID 1671449; in the data active = inhibition above about 80%;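 note: cells exposed for 96 hours; 0% = vehicle DMSO and 100% = killing by high DMSO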); conditions: LFS_MB_P medulloblastoma cells
[20] = ICB984 medulloblastoma cell growth inhibition, synergistic combos for chromothripsis tumors, cisplatin or BGB combos (AID 1671451; call rule not given here;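 note: cells exposed for 96 hours before readout; 0% = vehicle DMSO and 100% = killing by high DMSO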); conditions: ICB984 medulloblastoma cells, drug combinations, stronger effect = higher value

CCN(CC)C(=S)SSC(=S)N(CC)CC
active: fluorescence slope change [1] 81.8% | AC50 [5] 0.934 µM | AC50 [6] 0.0105 µM | AC50 [7] 0.00935 µM | AC50 [8] 0.0209 µM | AC50 [9] 0.934 µM | AC50 [10] 0.833 µM | AC50 [11] 0.00372 µM | AC50 [12] 0.934 µM | viability ([15]; at 0.000305 µM, OCI-P5x cells, with rucaparib 20 µM, 100% = cells with rucaparib alone) 78.8% | viability ([15]; at 0.000305 µM, OCI-P5x cells, without rucaparib) 89.7% | viability ([15]; at 0.00122 µM, OCI-P5x cells, with rucaparib 20 µM, 100% = cells with rucaparib alone) 76.6% | viability ([15]; at 0.00122 µM, OCI-P5x cells, without rucaparib) 90.8% | viability ([15]; at 0.00488 µM, OCI-P5x cells, with rucaparib 20 µM, 100% = cells with rucaparib alone) 75.9% | viability ([15]; at 0.00488 µM, OCI-P5x cells, without rucaparib) 86.5% | viability ([15]; at 0.0195 µM, OCI-P5x cells, with rucaparib 20 µM, 100% = cells with rucaparib alone) 74.6% | viability ([15]; at 0.0195 µM, OCI-P5x cells, without rucaparib) 78.5%
inactive: period change [2] -0.07 h | fluorescence ratio (interference) [3] 1 | z-score [4] -0.138 | outcome [13] | outcome [14] | viability ([15]; at 0.000305 µM, OCI-C5x cells, with rucaparib 10 µM, 100% = cells with rucaparib alone) 117% | viability ([15]; at 0.000305 µM, OCI-C5x cells, without rucaparib) 126% | viability ([15]; at 0.00122 µM, OCI-C5x cells, with rucaparib 10 µM, 100% = cells with rucaparib alone) 122% | viability ([15]; at 0.00122 µM, OCI-C5x cells, without rucaparib) 146% | viability ([15]; at 0.00488 µM, OCI-C5x cells, with rucaparib 10 µM, 100% = cells with rucaparib alone) 117% | viability ([15]; at 0.00488 µM, OCI-C5x cells, without rucaparib) 130% | viability ([15]; at 0.0195 µM, OCI-C5x cells, with rucaparib 10 µM, 100% = cells with rucaparib alone) 128% | viability ([15]; at 0.0195 µM, OCI-C5x cells, without rucaparib) 126% | viability ([15]; at 0.0781 µM, OCI-C5x cells, with rucaparib 10 µM, 100% = cells with rucaparib alone) 120% | viability ([15]; at 0.0781 µM, OCI-C5x cells, without rucaparib) 120% | viability ([15]; at 0.0781 µM, OCI-P5x cells, with rucaparib 20 µM, 100% = cells with rucaparib alone) 104% | viability ([15]; at 0.0781 µM, OCI-P5x cells, without rucaparib) 131% | viability ([15]; at 0.313 µM, OCI-C5x cells, with rucaparib 10 µM, 100% = cells with rucaparib alone) 135% | viability ([15]; at 0.313 µM, OCI-C5x cells, without rucaparib) 136% | viability ([15]; at 0.313 µM, OCI-P5x cells, with rucaparib 20 µM, 100% = cells with rucaparib alone) 102% | viability ([15]; at 0.313 µM, OCI-P5x cells, without rucaparib) 129% | viability ([15]; at 1.25 µM, OCI-C5x cells, with rucaparib 10 µM, 100% = cells with rucaparib alone) 121% | viability ([15]; at 1.25 µM, OCI-C5x cells, without rucaparib) 135% | viability ([15]; at 1.25 µM, OCI-P5x cells, with rucaparib 20 µM, 100% = cells with rucaparib alone) 103% | viability ([15]; at 1.25 µM, OCI-P5x cells, without rucaparib) 116% | viability ([15]; at 5 µM, OCI-C5x cells, with rucaparib 10 µM, 100% = cells with rucaparib alone) 113% | viability ([15]; at 5 µM, OCI-C5x cells, without rucaparib) 129% | viability ([15]; at 5 µM, OCI-P5x cells, with rucaparib 20 µM, 100% = cells with rucaparib alone) 110% | viability ([15]; at 5 µM, OCI-P5x cells, without rucaparib) 120%

OCCN(CCO)c1nc(N2CCCCC2)c2nc(N(CCO)CCO)nc(N3CCCCC3)c2n1
active: AC50 [6] 20.9 µM | AC50 [10] 18.6 µM
inactive: period change [2] -0.245 h | fluorescence ratio (interference) [3] 1 | remaining activity [17] 98% | outcome [7] | outcome [14]
2: inclusion score [16]

COc1cc2nc(N3CCN(C(=O)c4ccco4)CC3)nc(N)c2cc1OC
inactive: fluorescence ratio (interference) [3] 0.9 | z-score [4] 0.105 | remaining activity [17] 96.4% | outcome [14]
active: AC50 [8] 26.4 µM | AC50 [11] 14.8 µM

CNC(=O)Oc1ccc2c(c1)[C@]1(C)CCN(C)[C@@H]1N2C
inactive: period change [2] 0.16 h | fluorescence ratio (interference) [3] 1 | outcome [14]
2: inclusion score [16]

CC(=O)OCC(=O)[C@@]12OC(C)(C)O[C@@H]1C[C@H]1[C@@H]3C[C@H](F)C4=CC(=O)C=C[C@]4(C)[C@@]3(F)[C@@H](O)C[C@@]12C
inactive: fluorescence slope change [1] 14.5% | outcome [6] | outcome [7] | outcome [9] | outcome [10] | outcome [11] | outcome [13]

C[C@@H]1C[C@H]2[C@@H]3CCC4=CC(=O)C=C[C@]4(C)[C@@]3(F)[C@@H](O)C[C@]2(C)[C@@]1(O)C(=O)CO
6940: cell count [18]
1.52: SSMD [18]
inactive: outcome [5] | outcome [9] | outcome [10] | outcome [12] | outcome [13] | plate-normalised HSF1 focus index [18] 1.08

C#C[C@]1(O)CC[C@H]2[C@@H]3CCC4=CC(=O)CC[C@@H]4[C@H]3CC[C@@]21CC
inactive: fluorescence slope change [1] -2.5% | outcome [5] | outcome [6] | outcome [7] | outcome [8] | outcome [11] | outcome [12] | outcome [13]

COc1ccc2c(c1)c(CC(=O)O)c(C)n2C(=O)c1ccc(Cl)cc1
inactive: period change [2] 0.07 h | fluorescence ratio (interference) [3] 1 | z-score [4] 0.68 | remaining activity [17] 120% | outcome [5] | outcome [10] | outcome [11] | outcome [12] | outcome [13]
2: inclusion score [16]
active: fluorescence slope change [1] 95% | AC50 [6] 18.7 µM

Nc1nc2ccc(OC(F)(F)F)cc2s1
inactive: period change [2] 0.11 h | fluorescence ratio (interference) [3] 0.9 | z-score [4] 1.45 | remaining activity [17] 83.1% | outcome [5] | outcome [6] | outcome [7] | outcome [9] | outcome [11] | outcome [14]
active: fluorescence slope change [1] 60.6% | IC50 [13] 20.9 µM

CC(=O)O[C@]1(C(C)=O)CC[C@H]2[C@@H]3C=C(C)C4=CC(=O)CC[C@]4(C)[C@H]3CC[C@@]21C
active: AC50 [7] 11.8 µM | AC50 [8] 8.33 µM
7050: cell count [18]
inactive: outcome [9] | outcome [11] | outcome [13] | plate-normalised HSF1 focus index [18] 1.04
0.639: SSMD [18]

CCn1cc(C(=O)O)c(=O)c2cc(F)c(N3CCNCC3)cc21
2: inclusion score [16]
inactive: outcome [6] | outcome [7] | outcome [9] | outcome [10] | outcome [11] | outcome [13] | inhibition ([19]; at 0.5 µM, stronger effect = higher value) 7.63% | inhibition ([20]; at 0.5 µM) -9.23%
-7.24%: inhibition ([20]; measured here: 5 uM single agent, at 5 µM)
-19.2%: inhibition ([19]; measured here: combination with cisplatin, at 5 µM, stronger effect = higher value)
-0.516%: inhibition ([19]; measured here: combination with BGB IC40, at 0.05 µM)
-10.9%: inhibition ([19]; measured here: combination with BGB IC40, at 0.005 µM)
-18.2%: inhibition ([20]; BGB IC40 combo, at 0.005 µM)
9.32%: inhibition ([19]; measured here: combination with cisplatin, at 0.5 µM, stronger effect = higher value)
active: fluorescence slope change [1] 98.4%
-17.2%: inhibition ([20]; cisplatin combo, at 5 µM)
-13%: inhibition ([20]; cisplatin combo, at 0.5 µM)
-17.9%: inhibition ([19]; measured here: combination with BGB IC20, at 0.005 µM)
-26.7%: inhibition ([20]; BGB IC20 combo, at 0.005 µM)
-41.7%: inhibition ([20]; BGB IC40 combo, at 0.05 µM) | inhibition ([20]; cisplatin combo, at 0.05 µM)

Nc1c2c(nc3ccccc13)CCCC2
active: fluorescence slope change [1] 56.2%
2: inclusion score [16]
inactive: period change [2] -0.225 h | fluorescence ratio (interference) [3] 1 | z-score [4] -0.542 | remaining activity [17] 109% | outcome [5] | outcome [6] | outcome [7] | outcome [8] | outcome [9] | outcome [10] | outcome [11] | outcome [12] | outcome [13] | outcome [14]

Source: PubChem BioAssay
